The structures appear in SMILES notation. About 8,200 (2.3%) of roughly 360,000 compounds were called active. What follows is part of a selection rich in actives, with near analogues and random picks from the rest. Unmarked numbers belong to inactive results. Cut-off read from the data, not from the text of the source: active = inhibition above about 27%; inactive = the rest.

The target in the test is Fructose-bisphosphate aldolase (Mycobacterium tuberculosis (strain ATCC 25618 / H37Rv)) (UniProt P9WQA3). The experiment in a line: Mtb FBA enzyme inhibitors, primary screen, biochemical, fluorescence, strain H37Rv (AID 588726).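 Note: 0% = vehicle and 100% = reference inhibitor.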 The conditions noted are these: purified M. tuberculosis FBA, fluorescence read-out, at 1 µM, stronger effect = higher value.
Sequence of Fructose-bisphosphate aldolase (Mycobacterium tuberculosis (strain ATCC 25618 / H37Rv)) (P9WQA3 whole entry, looked up): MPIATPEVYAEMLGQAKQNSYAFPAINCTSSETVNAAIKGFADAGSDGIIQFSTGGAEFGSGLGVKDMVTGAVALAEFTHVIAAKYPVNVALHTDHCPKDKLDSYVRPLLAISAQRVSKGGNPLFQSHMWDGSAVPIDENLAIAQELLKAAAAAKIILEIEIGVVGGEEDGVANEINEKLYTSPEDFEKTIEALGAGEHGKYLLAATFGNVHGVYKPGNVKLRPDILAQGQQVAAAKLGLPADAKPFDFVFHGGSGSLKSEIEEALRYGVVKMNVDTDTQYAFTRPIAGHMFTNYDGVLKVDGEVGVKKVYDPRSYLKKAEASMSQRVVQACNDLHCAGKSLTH
By inhibition is commonly meant the change of the read-out against control, counted positive when it falls. As to `CC(=O)Nc1ccc(S(=O)(=O)N2CCC(C(=O)N[C@@H](Cc3ccccc3)C(=O)O)CC2)cc1`, the inhibition is 7.63%.

With `CC1=C(C(=O)OC2CCCCC2)C(c2cccnc2)n2ncnc2N1` (stereo not drawn), the inhibition was 1.05%.

Consider `COc1ccccc1C(=O)Nc1ccc(OCC(=O)N2CCCCC2)cc1`, for which the inhibition is 42.3% (active).

As to `CC(C)(C)OC(=O)C[C@@H]1C/C=C\C[C@H](CC(=O)N[C@@H](CO)Cc2ccccc2)C(=O)N[C@H](Cc2ccccc2)COC1=O`, the inhibition was 3.41%.

Consider `CCOC(=O)c1ccn(-c2nc(-c3ccco3)cc(C(F)(F)F)n2)n1`, for which the inhibition is 10.6%.

For `O=C(Cc1ccccc1[N+](=O)[O-])N1CCN(Cc2ccc3c(c2)OCO3)CC1`, the inhibition was 0.16%.

Turning to `Cn1nc(-c2ccc(Cl)cc2)c2cc(C(=O)NCc3ccco3)sc21`, the inhibition is 43.5% (active).

For the molecule `Cc1ccc(CN2CCC(N3CCC(C(=O)NCC4CCCO4)CC3)CC2)o1` (stereo not drawn), the inhibition is -1.69%.

With `O=C(CN1CCC(O)(c2cccc(C(F)(F)F)c2)CC1)NCCc1ccccc1`, the inhibition was -2.53%.

In the case of `CO[C@H]1[C@@H]2C=CO[C@@H](O[C@H]3O[C@@H](CO)[C@H](O)[C@@H](O)[C@@H]3O)[C@@H]2[C@@]2(CO)O[C@@H]12`, the inhibition was 2.4%.

Consider `CN(C(=O)COc1ccccc1)c1nnc(-c2ccncc2)s1`, for which the inhibition was 53.2% (active).

As to `Cn1nccc1NS(=O)(=O)c1ccc(F)cc1`, the inhibition was -0.97%.

As to `O=[N+]([O-])c1ccc2oc(-c3cccc(O)c3)nc2c1`, the inhibition is 0.6%.

With `CCOC(=O)c1c(C)c(C(=O)NCCc2ccc(S(N)(=O)=O)cc2)c(C)n1CC`, the inhibition is -2.42%.

Consider `COc1cc(CN2CCCN(C)CC2)c([N+](=O)[O-])cc1OC`, for which the inhibition is 2.5%.

In the case of `CCCNc1ncnc2sc(C)c(C)c12`, the inhibition is 2.22%.

For the molecule `CCCc1cc(=O)n2[nH]c(C)c(-c3ccc(Cl)cc3)c2n1`, the inhibition is 27.5% (active).

Consider `S=c1[nH]cc(-c2ccc(Cl)cc2)n1-c1ccccc1`, for which the inhibition was -0.17%.

On to `Cc1cc(C(=O)N2CCN(c3ccccn3)CC2)c(C)o1`, for which the inhibition was 9.35%.

With `N#Cc1c(N2CCCCC2)nc(N)c2c(N)nc(SCC(=O)O)cc12`, the inhibition was 29.2% (active).

In the case of `Cc1ccc2cc(C#N)c(NCCNC(=S)NCCCN3CCOCC3)nc2c1`, the inhibition is 11.2%.

For the molecule `Cc1ccc(C=O)c([B-](F)(F)F)c1`, the inhibition was 2.07%.

Turning to `CC1CCCN(c2ccc(C(=O)NCCc3ccccc3)cn2)C1` (stereo not drawn), the inhibition is 2.27%.

Regarding `Fc1ccc(-c2nnc(CSc3nnc(-c4ccc5c(c4)OCO5)o3)o2)cc1`, the inhibition is -2.07%.

With `O=C(COC(=O)/C=C/c1ccc(Cl)cc1)NC1CCS(=O)(=O)C1` (stereo not drawn), the inhibition is -2.05%.

Regarding `Cc1nc(NNC(=O)c2ccccc2)cc(-c2ccccc2)n1`, the inhibition is 1.26%.

Take `O=C(Nc1cccc(F)c1)c1coc(=O)c(Br)c1`: the inhibition is 171% (active).

As for `Cc1ccc(-c2nc3ccccc3c(=O)n2-c2ccc(Br)cn2)cc1`, the inhibition was 27.5% (active).

For `Cc1ccnc(NS(=O)(=O)c2ccc(NC(=O)c3oc4ccc(F)cc4c3C)cc2)n1`, the inhibition was 1.55%.

Regarding `C=CCSc1nc(N)cc(=O)[nH]1`, the inhibition was 3.86%.

Consider `CNc1ccc(SC#N)cc1`, for which the inhibition was 2.17%.

Regarding `N#Cc1nc(-c2ccc(OCc3ccccc3)cc2)oc1NCCCN1CCOCC1`, the inhibition is 92.7% (active).

`Clc1ccc(-c2nc3ccccn3c2CN2CCSCC2)cc1`: the inhibition was 0.24%.

For `COc1ccc(-n2nc(C(=O)NCC(=O)Nc3cccc(C)n3)c3ccccc3c2=O)cc1`, the inhibition is -0.39%.

On to `Cc1cccc(NC(=O)Cc2ccc(Br)cc2)n1`, for which the inhibition is -1.42%.

Take `Cc1cc(=O)oc2c(C(=O)c3ccccc3)c(OCC(N)=O)ccc12`: the inhibition is 0.48%.

Take `Cc1cc(C)c(-c2c(O)c3ccccc3n(C)c2=O)c(C)c1`: the inhibition is 62.7% (active).

For `CC[C@@H]1Cc2cc(O)ccc2C2=C1c1ccc(O)cc1C[C@H]2CC`, the inhibition is 89.3% (active).

For `COC(=O)c1noc(C)c1-c1ccnn1C(=O)c1ccc(Cl)cc1`, the inhibition was 29.4% (active).

Take `CCOc1ccc(NC(=O)COc2ccc(C(=O)NC3CCCc4ccccc43)cc2OC)cc1` (stereo not drawn): the inhibition is 3.93%.

As for `O=C(O/N=C(/c1ccccc1)c1ccncc1)c1ccccc1[N+](=O)[O-]`, the inhibition is 2.83%.

For the molecule `CCCCC(=O)Nc1ccc(C(=O)NCCCn2ccnc2)cc1`, the inhibition is -1.64%.

Take `O=C(Nc1cccnc1)c1noc2c1CCCCC2`: the inhibition is 1.31%.

Consider `CCOC(=O)c1[nH]c2ccc(OC)cc2c1NC(=O)N1CCOCC1`, for which the inhibition was 28.4% (active).

With `COc1ccc(CCNC(=O)c2ccccc2-c2ccccc2C(=O)O)cc1OC`, the inhibition is 2.28%.

Take `COC(=O)Cc1nc2c(N)nc(N)nc2[nH]c1=O`: the inhibition is 159% (active).

As for `COC(=O)[C@]1(Cc2ccccc2)N[C@H](CN(C)S(=O)(=O)c2ccc(OC(F)(F)F)cc2)[C@@H]2C(=O)N(C)C(=O)[C@@H]21`, the inhibition is 0.06%.

For `COc1cc(C(=O)OC2CCOC2=O)c([N+](=O)[O-])cc1OC` (stereo not drawn), the inhibition is 1.88%.

`COC(=O)C1=CO[C@@H](O[C@@H]2O[C@H](CO)[C@@H](O)[C@H](O)[C@H]2O)C2C1C[C@H](O)[C@@H]2C` (stereo partly drawn): the inhibition is -0.2%.

Consider `O=C(NCCc1ccccc1)c1ccc2c(c1)N(Cc1ccccc1)CCS2`, for which the inhibition was 43.6% (active).

Take `COc1ccc(CNC(=O)c2c[nH]c3c(OC)cc(OC)cc3c2=O)cc1`: the inhibition was 34.8% (active).

Consider `COc1cccc(NC(=O)CSc2nnc(C3CCCCC3)n2N)c1`, for which the inhibition was -1.25%.

As to `O=C(CNC(=O)c1ccccc1Br)NCCSc1ccc(Br)cc1`, the inhibition is 2.75%.

For `CCOC(=O)c1nn(-c2ccccc2F)c2nc(Nc3ccccc3)cc(=O)n12`, the inhibition was -2.45%.

`O=C(c1ccc(Cl)cc1)n1cnc2ccccc21`: the inhibition was 5.13%.

Consider `CNC(=O)C[C@H]1C(=O)N(Cc2ccccc2)C[C@@H]1CSC`, for which the inhibition was 3.42%.

On to `Cc1nc(SC(C)C)[nH]c(=O)c1Cc1ccccc1`, for which the inhibition was 0.91%.

As to `Cc1nc2nc(COc3ccccc3)[nH]n2c(=O)c1Cc1ccccc1`, the inhibition is 1.84%.

Consider `Cc1sc2ncnc(SCC(=O)Nc3ccc(CN4CCCC4)cc3)c2c1C`, for which the inhibition was -0.95%.

With `COc1cc(CCN=Cc2ccccc2O)c([N+](=O)[O-])cc1OC`, the inhibition is 1.91%.

`CCOC(=O)c1c(S(=O)(=O)Nc2ccc(CN3CCC(C)CC3)cc2)c(C)n(C)c1C`: the inhibition is 1.42%.

Regarding `C[C@H]1CN([C@@H](C)CO)C(=O)c2cc(-c3cccc(F)c3)cnc2O[C@@H]1CN(C)S(C)(=O)=O`, the inhibition is 2.59%.

Consider `Cc1c(CCC(=O)N[C@@H](CC(C)C)C(=O)O)c(=O)oc2c(C)c3oc4c(c3cc12)CCCC4`, for which the inhibition is 13.8%.

For the molecule `CN(C)S(=O)(=O)c1cccc(NC(=S)N/N=C/C(=O)c2ccccc2)c1`, the inhibition is -3.5%.

With `Cc1ccc(S(=O)(=O)N2CCC(C(=O)OCC(=O)N3CC(=O)Nc4ccccc43)CC2)cc1`, the inhibition was -1.07%.

For the molecule `CC(C)OCCCNc1ncnc2c1[nH]c1ccc(F)cc12`, the inhibition was 31.8% (active).

Regarding `CNC(=O)c1ccc(CN(C)C(=O)c2cc(C3CC3)nc3c2cnn3C(C)C)cc1`, the inhibition is -0.03%.

As to `Cc1cc(NC(=O)C(C)SCC(=O)Nc2cccc(S(=O)(=O)N3CCCCCC3)c2)no1` (stereo not drawn), the inhibition is 2.17%.

Consider `O=C(CC[C@H]1O[C@@H](n2ccc(=O)[nH]c2=O)[C@H](O)[C@@H]1O)N[C@H](Cc1ccccc1)C(=O)NCc1ccco1`, for which the inhibition is 1.72%.

Regarding `CCOC(=O)CNc1nc2ccccc2n2c(C)nnc12`, the inhibition is -1.1%.

Regarding `Cc1ccc(OCC(=O)c2cc(C)n(Cc3ccco3)c2C)c([N+](=O)[O-])n1`, the inhibition is -5.32%.

Turning to `Cc1ccc(C(=O)NC2CCN(C(=O)Nc3ccccc3Cl)CC2)cc1`, the inhibition was -1.09%.

As to `O=C(NNc1c2ccccc2nc2ccccc12)c1cc2ccccc2cc1O`, the inhibition was -10.4%.

In the case of `C[C@@H](C(=O)Nc1ccc2ccccc2c1)[C@@H]1C[C@@]1(C)[C@@H](NC(=O)c1cccnc1)c1ccccc1`, the inhibition was -0.2%.

On to `Cc1cn(C2OC[C@@H](O)[C@@H]2CO)c(=O)[nH]c1=O` (stereo partly drawn), for which the inhibition was 0.66%.

Consider `Cn1c(-c2ccco2)nc2cc3ccccc3cc21`, for which the inhibition is 81.7% (active).

With `CCN(CC(=O)NCc1cccs1)c1nnnn1-c1ccccc1`, the inhibition was -0.27%.

In the case of `COc1ccc(-c2ccc(CCC(=O)O)n2NC(=O)c2ccc(C(C)(C)C)cc2)cc1`, the inhibition is 3.01%.

As for `Cc1cc(=O)oc2c(C)c(OCC(=O)N3CCN(Cc4ccc5c(c4)OCO5)CC3)ccc12`, the inhibition was 20.6%.

For the molecule `Cc1ccc(S(=O)(=O)N(CCCN(C)C)Cc2ccc3c(c2)OCO3)cc1`, the inhibition is 1.83%.

Turning to `Cc1ccccc1NC(=O)COc1cccc2c1CCNC2=O`, the inhibition is 0.77%.

As for `OCC[C@H]1C[C@@H](O)[C@H](O)[C@]2(OCCCc3ccccc32)O1`, the inhibition was 2.25%.

As for `N#Cc1ccc(N2Cc3ccccc3/C2=N/C(=O)Nc2ccc(Cl)cc2)cc1`, the inhibition is -0.15%.

Turning to `CC(C)(C)c1cc2cccnc2n1Cc1cccc(F)c1`, the inhibition was 3.01%.

As to `CC(C)C(C(=O)NC1CCCCC1)N(CC1CCCO1)C(=O)CNS(=O)(=O)c1ccc(F)cc1` (stereo not drawn), the inhibition is -0.74%.

Consider `OC(c1nnc(-c2ccccc2)o1)c1cccs1` (stereo not drawn), for which the inhibition is -4.15%.

Consider `Cc1nc(NCCN)c(C#N)c2c1COC(C)(C)C2`, for which the inhibition is 27.9% (active).

As for `CC(C)=CCc1c(O)c(CC=C(C)C)c2occ(-c3ccc(O)cc3)c(=O)c2c1O`, the inhibition was -0.11%.

As to `COc1ccc(Cc2nnnn2CC(=O)O)cc1`, the inhibition is 0.07%.

`Cc1oc(CC(C)C)c(CN2CCCC2)c1C(=O)O`: the inhibition is -9.07%.

Turning to `CC(C)NC(=O)Nc1cccc2c1O[C@H](CN(C)S(=O)(=O)c1cccs1)[C@@H](C)CN([C@H](C)CO)C2=O`, the inhibition was 4.46%.

On to `O=C(Nc1ccc([N+](=O)[O-])cc1)C1(c2ccccc2)CCOCC1`, for which the inhibition was -1.46%.

Consider `COc1ccc(CCNC(=O)C(=O)Nc2ccc3nc4n(c(=O)c3c2)CCCCC4)cc1OC`, for which the inhibition was -5.38%.
